Screening results from PubChem BioAssay.
An excerpt weighted towards active compounds, which were near 2.5% of everything screened.
Pol kappa inh – qHTS for Inhibitors of Polymerase Kappa; DNA polymerase kappa (Homo sapiens), Q9UBT6; 400,000 tested, 0.53% active; Potency, µM (titrated, usually from 107 µM), without a hit: top-dose activity, negative = inhibition, hits mostly inhibitors; purified Pol kappa, fluorescent DNA synthesis assay, 10 min; note: % is set by controls: 0 for no effect and ±100 for the full control effect
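Kinetic fluorescence screen: compound preincubated 15 min RT with 10 nM enzyme; 50 nM substrate (final) initiates; reads at 0/10 min.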
Pol beta inh – qHTS Assay for Inhibitors of DNA Polymerase Beta | Pol beta primer extension/strand displacement, fluorescence kinetic | Potency, µM (titrated, usually from 114 µM), for the others: at the highest dose activity change, negative = inhibition, actives largely listed as inhibitors | P06746 | 340,000 tested, 1.3% active | AID 485314, 2010; note: % is set by controls: 0 for no effect and ±100 for the full control effect
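Reaction started by 50 nM substrate onto compound-treated Pol beta (10 nM, 15 min preincubation, room temperature); plates read at 0 min and 10 min. Normalized concentration-effect data fitted by four-parameter Hill equation.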
POLI inh – qHTS for Inhibitors of Polymerase Iota; DNA polymerase iota (Homo sapiens), Q9UNA4; Pol iota fluorescent replication assay, 10 min; Potency, µM (doses to about 115 µM), inactives show at the top dose activity, negative = inhibition, most hits filed as inhibitors; 390,000 tested, 1% active
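Fluorescent replication assay read twice, at 0 min and 10 min after adding 50 nM (final) substrate. Enzyme (10 nM) and compounds were first incubated 15 min at room temperature; enzyme-free buffer wells were negative controls.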
Pol eta inh – qHTS for Inhibitors of Polymerase Eta | DNA polymerase eta (Homo sapiens), Q9Y253 | recombinant Pol eta, fluorescent DNA replication assay | Potency, µM (doses to about 114 µM), for inactives: at the highest dose activity change, negative = inhibition, most hits filed as inhibitors | 390,000 tested, 1.2% active | AID 588591, 2011; note: % is set by controls: 0 for no effect and ±100 for the full control effect
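Pol eta at 10 nM preincubated with compounds 15 min at room temperature; reaction started with fluorescent substrate (50 nM final) and read kinetically at 0 and 10 min.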
L3MBTL1 block – qHTS Assay for the Inhibitors of L3MBTL1 | Lethal(3)malignant brain tumor-like protein 1 (Homo sapiens), Q9Y468 | AlphaScreen L3MBTL1–H3K9me1 peptide binding | Potency, µM (doses to about 57.1 µM), for the others: top-dose activity, negative = inhibition, most hits filed as inhibitors | 230,000 tested, 0.66% active | AID 485360, 2010; note: % is set by controls: 0 for no effect and ±100 for the full control effect; nearly all actives have a fitted effect of over 60% in size
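L3MBTL1 50 nM + b-AHA-H3(1-15)K9me1 75 nM, 30 min RT; compound added, 30 min RT; streptavidin donor/Ni-chelate acceptor beads 10 ug/mL each final, 30 min RT dark; AlphaScreen read.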
WRN inhibitor – qHTS for Inhibitors of WRN Helicase; Bifunctional 3'-5' exonuclease/ATP-dependent helicase WRN (Homo sapiens), Q14191; WRN helicase unwinding, fluorescent forked duplex, kinetic; Potency, µM (titrated, usually from 114 µM), for the others: at the highest dose activity change, negative = inhibition, most hits filed as inhibitors; 360,000 tested, 0.46% active; AID 651768, 2012; note: % is set by controls: 0 for no effect and ±100 for the full control effect; nearly all actives have a fitted effect of over 55% in size
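Primary qHTS, 1536-well format. 20 nM WRN + compound, 15 min RT; start with 100 nM forked fluorophore/quencher duplex, 2 mM ATP (final); kinetic read ex 525/em 598 nm.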
Starred values were filed as active, the others as inactive; ? = inconclusive; . = no result shown; [ ] = another dose, or the depositor's remark. Calls come from the whole dose curve; as a rule, active = well fitted curve in the direction sought with a large enough effect; inconclusive = small, poorly fitted or top-dose-only effect, or another doubt; inactive = no such curve, though single readings can be large; an effect the other way counts as inactive or inconclusive. Potency is the fitted concentration of half-maximal effect.

SMILES	Pol kappa inh	Pol beta inh	POLI inh	Pol eta inh	L3MBTL1 block	WRN inhibitor
NS(=O)(=O)c1cc(C(=O)N=Nc2c(O)[nH]c3ccccc23)ccc1Cl	-30.7%	22.4µM*	50.1µM*	?	-9.8%	-7.4%[11.6 µM]
O=C(Nc1ccc(N2CCCC2)c(Cl)c1)c1cccc(-c2cc3ccccc3oc2=O)c1	-3.1%	7.5%	13.2%	-22.0%	28.2µM*	-9.8%
O=C(CSc1nnc(-c2ccco2)o1)c1ccccc1	-10.0%	39.8µM*	-7.5%	5.1%	?	-8.5%
Cc1ccc(Cl)cc1NC(=O)c1cc2ccccc2cc1O	-8.5%	25.1µM*	-2.7%	2.4%	6.1%	-8.1%
COC(=O)/C(C#N)=C/c1ccc(-c2ccc(S(N)(=O)=O)cc2)o1	-15.5%	-19.3%	36.6%	-5.0%	.	-19.5%
Nc1nc(=S)c2ncn(C3CCCC3)c2[nH]1	-5.1%	-12.1%	30.4%	-7.3%	4.2%	-4.2%
COc1ccc(N2Cc3cccc(C(=O)Nc4ccc(C)c(C)c4)c3C2=O)cc1	-26.8%	11.2µM*	?	-23.7%	.	.
COc1cccc(-n2c(C)nc3c(cnn3-c3ccc(C)cc3)c2=O)c1	-7.8%	-1.0%	3.3%	8.0%	8.6%	0.2%
CCC(/C=C1\Sc2ccc(OC)cc2N1CC)=C\c1sc2ccc(OC)cc2[n+]1CCCS(=O)(=O)[O-]	22.8%[60.1 µM]	8.91µM*	120.8%	?	.	31.9%
Cc1cc(=O)oc2cc(Oc3ccc([N+](=O)[O-])cc3[N+](=O)[O-])ccc12	-7.5%	-4.2%	79.4µM*	?	2.7%	-34.7%[11.6 µM]
COc1ccc(CNC(=O)Nc2cc(C)cc(C)c2)cc1	-1.2%	31.6µM*	19.8%	-0.9%	-2.7%	-0.3%
CC1(C)C(=O)Nc2ccccc2N1C(=O)CSc1nnc2ccccn12	?	31.6µM*	?	?	-20.6%	-9.6%[57.1 µM]
O=C(N/N=C\C=C\c1ccc([N+](=O)[O-])o1)c1cccs1	79.4µM*	31.6µM*	5.01µM*	50.1µM*	.	-8.5%[11.6 µM]
CN(C(=O)CSc1ncccn1)C1CCS(=O)(=O)C1 (stereo not given)	-4.1%	.	-2.0%	-4.1%	.	-5.6%
O=c1cc(/N=C/c2coc3c(ccc4ccccc43)c2=O)[nH]c(=S)[nH]1	?	22.4µM*	?	?	-6.0%	-4.3%
O=C(COc1ccc(Cl)cc1Br)NC1CC1	-5.9%	.	-8.8%	-6.7%	-1.4%	-4.6%
CCCC[n+]1c(/C=C/c2ccc(N(C)C)cc2)sc2ccccc21	?	.	50.1µM*	.	.	.
COc1cccc(NC(=O)CSc2nnc3c(n2)[nH]c2ccc(C)cc23)c1	-3.7%	10.9%	7.1%	-8.7%	.	-3.4%
O=C(N/N=C/c1ccccc1)c1n[nH]c2c1CCCC2	-8.0%	-29.3%	86.7%	1.0%	-2.5%	-0.8%[57.1 µM]
CO[C@H]1C[C@@H]2CC[C@@H](C)[C@@](O)(O2)C(=O)C(=O)N2CCCC[C@H]2C(=O)OC([C@H](C)C[C@@H]2CC[C@@H](O)[C@H](OC)C2)CC(=O)[C@H](C)/C=C(\C)[C@@H](O)[C@@H](OC)C(=O)[C@H](C)C[C@H](C)/C=C/C=C/C=C/1C (stereo not given in full)	-2.8%[19.4 µM]	.	.	.	.	.
COCCOC(=O)C1=C(C)NC(=O)NC1c1ccco1 (stereo not given)	-31.0%	?	39.8µM*	79.4µM*	-29.9%	9.5%
Cc1ccc(-c2ccc(/C=C3\SC(N4CCOCC4)=NC3=O)o2)cc1	-17.6%	-11.5%	60.3%	?	.	-9.8%[57.1 µM]
O=C(Nc1n[nH]c(=S)s1)c1ccco1	56.2µM*	5.7%	?	-3.2%	-14.5%	-7.6%[11.6 µM]
COc1ccccc1-c1ncnn1-c1sc2c(c1C#N)CCCCC2	-5.4%	0.5%	-15.4%	-24.2%	.	.
Cc1sc(C(C2C(=O)CC(C)(C)CC2=O)C2C(=O)CC(C)(C)CC2=O)cc1[N+](=O)[O-]	-7.4%	-20.2%	15.8µM*	-2.3%	-21.6%	-8.6%[11.6 µM]
SMILES	Pol kappa inh	Pol beta inh	POLI inh	Pol eta inh	L3MBTL1 block	WRN inhibitor
CC(c1ccccc1)N(C)C(=O)CN1CCN(S(=O)(=O)c2ccc3c(c2)OCCCO3)CC1 (stereo not given)	-0.2%	.	11.4%	-0.6%	-2.0%	0.1%
O=C1C(Cl)=C(Nc2ccccc2)C(=O)c2ccccc21	10.2%	-0.5%	35.5%	-14.4%	-12.4%	-5.7%
Cc1ccc(-c2nc3ncccc3o2)cc1NC(=O)c1cccnc1	-1.3%	?	12.1%	1.8%	1.2%	5.3%
O=C(NC(CO)(CO)CO)c1coc(=O)c(Br)c1	-7.3%	39.3%	4.4%	-8.9%	51.1%	2.0%
CC1(C)CC(=O)C(C(c2cc([N+](=O)[O-])ccc2Cl)C2C(=O)CC(C)(C)CC2=O)C(=O)C1	-5.4%	.	22.1%	-9.6%	.	0.9%
O=S1(=O)CC(N2CCCC2)CN1Cc1ccccc1 (stereo not given)	.	.	.	.	.	0.1%
O=C(NCc1cccs1)c1ccc(N2CCCC2=O)cc1	-12.1%	1.3%	9.8%	2.3%	.	-7.3%
CC(=O)Nc1ccccc1C(=O)N1CCN(c2cccc(C)c2C)CC1	-25.1%	9.6%	-6.3%	7.9%	52.1%	-5.6%
C[C@H]1CN([C@@H](C)CO)C(=O)c2cc(NC(=O)CCN3CCOCC3)ccc2O[C@H]1CN(C)C(=O)Nc1ccc(F)cc1	10.0%	.	9.7%	2.8%	2.9%	-3.2%
CCCSc1cc(NCCOC(C)=O)c([N+](=O)[O-])c2nonc12	-3.7%	7.0%	29.8%	-4.8%	3.3%	15.8%
Cc1ccc(/C=C/C2=Cc3c(sc(NC(=O)CSc4n[nH]c(N)n4)c3C#N)C(C)(C)C2)o1	.	39.8µM*	.	.	?	.
COc1ccc(C(=O)O/N=C(/c2ccccc2)c2ccncc2)cc1	-2.7%	2.3%	11.0%	-6.6%	.	-3.9%
CCOc1ccc(NC(=O)Cc2ccccc2)c([N+](=O)[O-])c1	-10.6%	0.4%	-4.3%	-13.7%	5.01µM*	-21.2%
Cc1ccccc1OCC(O)Cn1nnc2ccccc21 (stereo not given)	-9.5%	1.3%	-1.5%	-15.5%	2.4%	6.4%
COC(=O)[C@@]12OC[C@]34[C@H]([C@@H](O)[C@@H]1O)[C@@]1(C)C(=O)C(O[C@@H]5OC(CO)[C@@H](O)[C@@H](O)[C@@H]5O)=C[C@@H](C)[C@@H]1C[C@H]3OC(=O)[C@H](OC(=O)/C=C(\C)C(C)(C)OC(C)=O)[C@@H]24 (stereo not given in full)	-6.2%	.	27.6%	8.1%	0.6%	-2.0%
COc1ccc(Cl)cc1NC(=O)CSc1nc2sccc2c(=O)[nH]1	-16.1%	56.2µM*	3.0%	-29.4%	.	-20.7%
COCC(=O)N1CCC2(CCN(Cc3nccs3)CC2)CC1	0.4%[60.1 µM]	.	.	.	.	.
COc1ccc(-c2cc(-c3cccs3)c(C#N)c(SCC(=O)NCc3ccco3)n2)cc1	-3.6%	12.6µM*	8.0%	10.0%	-8.8%	-14.8%
